The text below walks through data of PubChem BioAssay (EPA / NIEHS).

Activity calls are given as the source filed them. Rule for the calls: active = hit-call score of the fitted dose curve at least 0.9, where 1 is the maximum; inactive = score below 0.9.

For orientation: AC50 means the concentration giving half of the maximal activity seen.

Holding throughout (settings): mRNA level, 48 h; actives raise or lower the signal
Read-out in test [1]: JUN Transcription Factor, JUN (gene 3725)
Briefly: LTEA_HepaRG_JUN: Life Technologies and Expression Analysis (LTEA) Assay for JUN Transcription Factor using HepaRG (AID 2283513). In a few lines: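 HepaRG cells, 48 h post-plating, exposed 48 h in serum-free induction medium to 8-point half-log series (top 100 uM, 0.5% DMSO), duplicate; mRNA by qRT-PCR (TaqMan, Fluidigm), normalized to ACTB/GAPDH/POLR2A; bidirectional fit vs DMSO.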

Read-out in test [2]: Lipase C (LIPC), LIPC (gene 3990)
Briefly: LTEA_HepaRG_LIPC: Life Technologies and Expression Analysis (LTEA) Assay for Lipase C (LIPC) using HepaRG (AID 2283514). In a few lines:
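HepaRG cells, 48 h after plating, treated in duplicate for 48 h in serum-free induction medium over 8 half-log concentrations from 100 uM, 0.5% DMSO. LIPC mRNA by TaqMan qRT-PCR normalized to ACTB/GAPDH/POLR2A; bidirectional fit versus DMSO.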

Read-out in test [3]: Lipoprotein lipase (LPL), LPL (gene 4023)
Briefly: LTEA_HepaRG_LPL: Life Technologies and Expression Analysis (LTEA) Assay for Lipoprotein lipase (LPL) using HepaRG (AID 2283515). In a few lines:
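Differentiated HepaRG cells, plated 48 h, then exposed 48 h in serum-free induction medium to 8 concentrations (top 100 uM, half-log steps) in 0.5% DMSO, duplicate. LPL mRNA measured by qRT-PCR, normalized to ACTB, GAPDH and POLR2A.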

Read-out in test [4]: MicroRNA 122 (MIR122), gene 406906
Briefly: LTEA_HepaRG_MIR122: Life Technologies and Expression Analysis (LTEA) Assay for MicroRNA 122 (MIR122) using HepaRG (AID 2283516). Note: the transcript read is the microRNA miR-122. In a few lines: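 Differentiated human HepaRG cells in serum-free induction medium exposed 48 h to 8 half-log concentrations from 100 uM in 0.5% DMSO, duplicate. MIR122 quantified by Fluidigm TaqMan qRT-PCR, normalised to ACTB, GAPDH, POLR2A; fold change fitted bidirectionally versus DMSO.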

Read-out in test [5]: matrix metalloproteinase-10 (MMP10), MMP10 (gene 4319)
Put plainly: LTEA_HepaRG_MMP10: Life Technologies and Expression Analysis (LTEA) Assay for matrix metalloproteinase-10 (MMP10) using HepaRG (AID 2283517). In a few lines:
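Differentiated HepaRG cells in serum-free induction medium exposed 48 h in duplicate to 8-point half-log series up to 100 uM in 0.5% DMSO. mRNA quantified by qRT-PCR, normalised to ACTB, GAPDH, POLR2A; bidirectional fit versus DMSO.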

Read-out in test [6]: MYC, MYC (gene 4609)
Briefly: LTEA_HepaRG_MYC: Life Technologies and Expression Analysis (LTEA) Assay for MYC using HepaRG (AID 2283518). In a few lines: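 MYC transcript changes, up or down relative to 0.5% DMSO, from TaqMan qRT-PCR normalized to three housekeeping genes. Human HepaRG cultures received chemicals for 48 h at eight half-log concentrations up to 100 uM, in duplicate.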

Read-out in test [7]: matrix metalloproteinase-3 (MMP3), MMP3 (gene 4314)
Put plainly: LTEA_HepaRG_MMP3: Life Technologies and Expression Analysis (LTEA) Assay for matrix metalloproteinase-3 (MMP3) using HepaRG (AID 2283519). In a few lines:
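HepaRG cells (~100,000/well) in serum-free induction medium were dosed in duplicate for 48 h with an 8-point half-log series from 100 uM, 0.5% DMSO. MMP3 mRNA was quantified by Fluidigm TaqMan qRT-PCR, normalized to three housekeeping genes.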

Read-out in test [8]: Paternally Expressed 10 (PEG10), PEG10 (gene 23089)
Briefly: LTEA_HepaRG_PEG10: Life Technologies and Expression Analysis (LTEA) Assay for Paternally Expressed 10 (PEG10) using HepaRG (AID 2283520). In a few lines:
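Differentiated HepaRG cells exposed 48 h in serum-free induction medium to eight half-log concentrations topping at 100 uM, 0.5% DMSO, in duplicate. PEG10 mRNA quantified by TaqMan qRT-PCR, normalized to ACTB, GAPDH and POLR2A; bidirectional fit versus DMSO.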

Read-out in test [9]: Nuclear factor NF-kappa-B p105 subunit (Homo sapiens) (UniProt P19838)
Put plainly: LTEA_HepaRG_NFKB1: Life Technologies and Expression Analysis (LTEA) Assay for Nuclear Factor Kappa B Subunit 1 (NFKB1) using HepaRG (AID 2283521).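 Note: TaqMan qRT-PCR transcript normalised to ACTB GAPDH and POLR2A housekeeping genes.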 In a few lines:
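Human HepaRG cells receive eight half-log concentrations, highest 100 uM, for 48 h. NFKB1 expression is then quantified by qRT-PCR and analysed for up- or down-regulation relative to 0.5% DMSO vehicle.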

Read-out in test [10]: Protein phosphatase 2A (PPP2R4), PTPA (gene 5524)
Briefly: LTEA_HepaRG_PPP2R4: Life Technologies and Expression Analysis (LTEA) Assay for Protein phosphatase 2A (PPP2R4) using HepaRG (AID 2283522). In a few lines:
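Differentiated human HepaRG cells in serum-free induction medium were exposed 48 h to 8 concentrations (top 100 µM, half-log steps, duplicate) in 0.5% DMSO. PPP2R4 mRNA was measured by TaqMan qRT-PCR, normalised to ACTB, GAPDH and POLR2A, and fitted bidirectionally versus DMSO.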

Read-out in test [11]: Phosphatase and tensin (PTEN), PTEN (gene 5728)
Put plainly: LTEA_HepaRG_PTEN: Life Technologies and Expression Analysis (LTEA) Assay for Phosphatase and tensin (PTEN) using HepaRG (AID 2283523). In a few lines: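 HepaRG cells, 48 h after plating, exposed in duplicate for 48 h in serum-free induction medium to 8 half-log concentrations up to 100 uM (0.5% DMSO). PTEN mRNA by qRT-PCR, normalized to ACTB, GAPDH, POLR2A; bidirectional fit versus DMSO.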

Read-out in test [12]: solute carrier (SLC22A1), SLC22A1 (gene 6580)
Put plainly: LTEA_HepaRG_SLC22A1: Life Technologies and Expression Analysis (LTEA) Assay for solute carrier (SLC22A1) using HepaRG (AID 2283524). In a few lines:
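Differentiated human HepaRG cells in serum-free induction medium, exposed 48 h in duplicate to 8-point half-log series from 100 µM top in 0.5% DMSO. SLC22A1 mRNA by TaqMan qRT-PCR normalized to ACTB, GAPDH, POLR2A; bidirectional fit versus DMSO.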

Read-out in test [13]: Pyruvate Dehydrogenase Kinase 4 (PDK4), PDK4 (gene 5166)
Briefly: LTEA_HepaRG_PDK4: Life Technologies and Expression Analysis (LTEA) Assay for Pyruvate Dehydrogenase Kinase 4 (PDK4) using HepaRG (AID 2283525). In a few lines:
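HepaRG cells plated 48 h, then switched to serum-free induction medium and exposed in duplicate for 48 h to 8 half-log concentrations from 100 uM in 0.5% DMSO. PDK4 mRNA measured by qRT-PCR, normalized to ACTB, GAPDH and POLR2A; bidirectional fit versus DMSO.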

Read-out in test [14]: NAD(P)H dehydrogenase [quinone] 1 (NQO1), NQO1 (gene 1728)
Put plainly: LTEA_HepaRG_NQO1: Life Technologies and Expression Analysis (LTEA) Assay for NAD(P)H dehydrogenase [quinone] 1 (NQO1) using HepaRG (AID 2283526). In a few lines:
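Differentiated human HepaRG cells in serum-free induction medium, dosed in duplicate for 48 h at 8 half-log concentrations up to 100 uM in 0.5% DMSO. NQO1 mRNA by qRT-PCR normalized to ACTB, GAPDH, POLR2A; bidirectional fit versus DMSO baseline.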

Read-out in test [15]: Nuclear factor erythroid 2-related factor 2 (Homo sapiens) (UniProt Q16236)
Briefly: LTEA_HepaRG_NFE2L2: Life Technologies and Expression Analysis (LTEA) Assay for Nuclear factor erythroid 2-related factor 2 (NFE2L2) Transcription Factor using HepaRG (AID 2283527).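 Note: TaqMan qRT-PCR transcript level normalised to ACTB GAPDH and POLR2A housekeeping genes.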 In a few lines:
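Differentiated human HepaRG cells, serum-free induction medium, exposed 48 h in duplicate to eight half-log concentrations up to 100 uM in 0.5% DMSO. NFE2L2 mRNA by Fluidigm TaqMan qRT-PCR, normalised to ACTB, GAPDH, POLR2A; bidirectional change versus DMSO.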

Read-out in test [16]: succinate dehydrogenase complex iron sulfur subunit B (SDHB), SDHB (gene 6390)
Put plainly: LTEA_HepaRG_SDHB: Life Technologies and Expression Analysis (LTEA) Assay for succinate dehydrogenase complex iron sulfur subunit B (SDHB) using HepaRG (AID 2283528). In a few lines:
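A human HepaRG culture in serum-free induction medium received test chemicals for 48 h over an eight-point range capped at 100 uM. SDHB expression change was quantified by qRT-PCR.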

Read-out in test [17]: Signal transducer and activator of transcription 3 (Homo sapiens) (UniProt P40763)
Put plainly: LTEA_HepaRG_STAT3: Life Technologies and Expression Analysis (LTEA) Assay for Signal transducer and activator of transcription (STAT3) using HepaRG (AID 2283529). In a few lines: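 Differentiated HepaRG cells, serum-free induction medium, dosed 48 h in duplicate, 8 half-log concentrations from 100 uM in 0.5% DMSO. STAT3 mRNA by qRT-PCR, normalised to ACTB, GAPDH, POLR2A; bidirectional fit versus DMSO.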

Read-out in test [18]: solute carrier (SLCO1B1), SLCO1B1 (gene 10599)
Put plainly: LTEA_HepaRG_SLCO1B1: Life Technologies and Expression Analysis (LTEA) Assay for solute carrier (SLCO1B1) using HepaRG (AID 2283530). In a few lines:
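SLCO1B1 transcript levels were quantified by TaqMan qRT-PCR using three housekeeping genes for normalization. This followed 48 h chemical exposure (100 uM top, half-log, 8 points, 0.5% DMSO) of HepaRG liver cells, with gain or loss fitted relative to DMSO.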

Read-out in test [19]: sulfotransferase 2A1 (SULT2A1), SULT2A1 (gene 6822)
Briefly: LTEA_HepaRG_SULT2A1: Life Technologies and Expression Analysis (LTEA) Assay for sulfotransferase 2A1 (SULT2A1) using HepaRG (AID 2283531). In a few lines:
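Expression change of SULT2A1, by qRT-PCR with three housekeeping-gene normalization, was scored bidirectionally versus DMSO. Cells: differentiated HepaRG, dosed in duplicate for 48 h across 8 points, highest 100 µM, half-log dilution, 0.5% DMSO.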

Read-out in test [20]: Transforming Growth Factor (TGFA), TGFA (gene 7039)
Put plainly: LTEA_HepaRG_TGFA: Life Technologies and Expression Analysis (LTEA) Assay for Transforming Growth Factor (TGFA) using HepaRG (AID 2283532). In a few lines: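 Differentiated HepaRG cells exposed 48 hours in serum-free induction medium, 0.5% DMSO vehicle, 8-point half-log series from 100 uM, in duplicate. TGFA mRNA by TaqMan qRT-PCR, normalised to ACTB, GAPDH, POLR2A; bidirectional fit versus DMSO.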

Sequence of Nuclear factor erythroid 2-related factor 2 (Homo sapiens) (Q16236 whole entry, looked up): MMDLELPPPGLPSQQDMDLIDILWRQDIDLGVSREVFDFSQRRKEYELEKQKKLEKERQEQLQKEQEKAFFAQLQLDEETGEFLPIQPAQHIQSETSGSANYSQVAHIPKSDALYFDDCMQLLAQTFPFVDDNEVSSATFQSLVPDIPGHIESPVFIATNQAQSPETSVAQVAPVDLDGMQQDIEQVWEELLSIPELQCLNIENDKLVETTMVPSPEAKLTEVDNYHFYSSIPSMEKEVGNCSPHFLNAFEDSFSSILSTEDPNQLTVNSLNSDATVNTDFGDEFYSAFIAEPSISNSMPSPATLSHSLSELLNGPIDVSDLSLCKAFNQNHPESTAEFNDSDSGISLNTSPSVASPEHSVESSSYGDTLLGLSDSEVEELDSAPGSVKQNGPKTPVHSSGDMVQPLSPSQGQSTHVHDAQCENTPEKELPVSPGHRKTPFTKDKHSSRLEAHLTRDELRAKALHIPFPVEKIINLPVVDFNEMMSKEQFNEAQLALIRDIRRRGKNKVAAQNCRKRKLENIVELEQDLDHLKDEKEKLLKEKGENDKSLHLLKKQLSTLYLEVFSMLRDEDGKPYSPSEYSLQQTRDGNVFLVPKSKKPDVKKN
Sequence of Signal transducer and activator of transcription 3 (Homo sapiens) (P40763 whole entry, looked up): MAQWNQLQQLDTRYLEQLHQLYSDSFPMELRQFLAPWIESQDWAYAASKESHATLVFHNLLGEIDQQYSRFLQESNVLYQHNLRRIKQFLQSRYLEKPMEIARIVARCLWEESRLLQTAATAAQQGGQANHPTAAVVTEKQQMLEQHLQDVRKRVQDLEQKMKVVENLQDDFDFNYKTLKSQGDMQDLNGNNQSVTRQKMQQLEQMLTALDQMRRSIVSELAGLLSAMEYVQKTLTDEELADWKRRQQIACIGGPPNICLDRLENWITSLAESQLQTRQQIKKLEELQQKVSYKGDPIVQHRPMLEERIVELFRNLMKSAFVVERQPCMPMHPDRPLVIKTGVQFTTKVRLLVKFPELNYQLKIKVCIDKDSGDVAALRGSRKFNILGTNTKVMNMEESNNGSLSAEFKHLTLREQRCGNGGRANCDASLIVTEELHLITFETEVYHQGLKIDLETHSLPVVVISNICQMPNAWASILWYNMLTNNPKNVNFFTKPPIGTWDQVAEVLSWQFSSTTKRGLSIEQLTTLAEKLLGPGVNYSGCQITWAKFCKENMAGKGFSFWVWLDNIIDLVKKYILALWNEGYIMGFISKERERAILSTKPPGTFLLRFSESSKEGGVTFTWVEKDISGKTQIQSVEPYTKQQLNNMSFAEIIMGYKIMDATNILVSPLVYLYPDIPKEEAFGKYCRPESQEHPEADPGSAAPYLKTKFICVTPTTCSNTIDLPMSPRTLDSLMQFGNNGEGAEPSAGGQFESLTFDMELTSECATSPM
Sequence of Nuclear factor NF-kappa-B p105 subunit (Homo sapiens) (P19838 whole entry, looked up): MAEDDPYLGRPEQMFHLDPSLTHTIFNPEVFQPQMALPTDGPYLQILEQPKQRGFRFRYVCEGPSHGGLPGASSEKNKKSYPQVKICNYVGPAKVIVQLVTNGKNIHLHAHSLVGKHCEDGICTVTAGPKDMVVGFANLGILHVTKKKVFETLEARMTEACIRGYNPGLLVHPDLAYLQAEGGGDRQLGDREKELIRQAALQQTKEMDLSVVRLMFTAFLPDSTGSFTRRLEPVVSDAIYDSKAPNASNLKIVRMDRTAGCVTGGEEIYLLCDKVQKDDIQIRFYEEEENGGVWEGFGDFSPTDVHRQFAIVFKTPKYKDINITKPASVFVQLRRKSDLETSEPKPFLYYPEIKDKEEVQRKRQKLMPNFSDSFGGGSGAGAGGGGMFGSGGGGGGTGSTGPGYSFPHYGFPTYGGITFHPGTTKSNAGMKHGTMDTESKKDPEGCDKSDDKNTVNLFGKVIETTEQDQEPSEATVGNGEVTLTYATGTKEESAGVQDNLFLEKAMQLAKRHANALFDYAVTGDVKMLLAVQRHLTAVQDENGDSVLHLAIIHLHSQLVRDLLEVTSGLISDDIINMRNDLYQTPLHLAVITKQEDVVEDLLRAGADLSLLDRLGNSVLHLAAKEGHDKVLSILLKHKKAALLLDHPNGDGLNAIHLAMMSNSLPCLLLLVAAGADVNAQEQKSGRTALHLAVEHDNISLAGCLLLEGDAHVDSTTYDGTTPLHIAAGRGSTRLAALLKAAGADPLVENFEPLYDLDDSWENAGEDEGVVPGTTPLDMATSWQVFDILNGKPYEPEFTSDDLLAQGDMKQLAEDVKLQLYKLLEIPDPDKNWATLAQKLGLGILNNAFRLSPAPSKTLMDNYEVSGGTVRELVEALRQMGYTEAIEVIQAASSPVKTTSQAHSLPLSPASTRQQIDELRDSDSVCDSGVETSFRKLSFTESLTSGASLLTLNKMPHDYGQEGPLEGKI

In the case of `CCOCCOCCOCCO`, the compound was called inactive in test [1], in test [2], in test [3], in test [4], in test [5] and in [6]. For the same compound, the compound was called inactive in test [7], in [8], in [9], in test [10], in [11] and in test [12]. Moreover, the result in test [13], in [14], in test [15], in [16], in [17] and in test [18] was inactive. Moreover, the compound was classed as inactive in test [19] and in test [20].

As for `COc1ccc(/C=C/S(=O)(=O)NC(=O)c2ccc(C)cc2Cl)cc1`, the outcome in test [1], in [2], in [3], in test [4], in test [5] and in [6] was inactive. Moreover, the result in test [7], in test [9], in [11], in test [12], in test [14] and in test [15] was inactive. Also, the result in test [16], in [17], in test [18] and in test [20] was inactive. Moreover, the figures for the AC50 in test [8], in test [10] and in test [13] were 75.3 µM (active), 0.11 µM (active) and 6.62 µM (active), respectively.

For `Cn1cnc([N+](=O)[O-])c1Sc1ncnc2nc[nH]c12`, the call in test [1], in test [3], in test [5], in test [9], in test [10] and in test [11] was inactive. In addition, the result in test [14], in test [15], in [16], in [17], in test [19] and in test [20] was inactive. Moreover, the AC50 in test [2] was 17.7 µM (active); in [4], 4.54 µM (active); in test [6], 6.38 µM (active); in test [7], 1.9 µM (active); in test [8], 1.66 µM (active); in test [12], 16.1 µM (active). Further, the half-maximal activity concentration (AC50) in test [13] was 6.61 µM (active); in [18] it was 1.62 µM (active).
